In PubChem BioAssay AID1159580 (chemical genetic matrix, 2015):
Screen size: about 5,500 compounds; about 2,000 (36%) were called active. Inconclusive results (about 18%) are left out. The list shows a part of the results. A number with no mark means an inactive call. Cut-off read from the data, not from the text of the source: active = normalized growth mostly below about 0.91 (no sharp cut-off); inconclusive = no clear call, values can overlap the other calls; inactive = mostly above about 0.92.

Experiment: chemical genetic growth profiling, strain panel (AID 1159580);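 note: tested at 20 µM; growth read once vehicle control cultures reached saturation at 30 °C; 1 = growth at the plate median or of vehicle wells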
Conditions: S. cerevisiae deletion strains, growth OD
[1] = locus YAL021C, strain ccr4, stronger effect = lower value
[2] = locus YAL026C, strain drs2, stronger effect = lower value
[3] = locus YAL030W, strain snc1, stronger effect = lower value
[4] = locus YBL061C, strain skt5, stronger effect = lower value
[5] = locus YBR009C, strain hhf1, stronger effect = lower value
[6] = locus YBR023C, strain chs3, stronger effect = lower value
[7] = locus YBR171W, strain sec66, stronger effect = lower value
[8] = locus YBR231C, strain swc5, stronger effect = lower value
[9] = locus YBR279W, strain paf1, stronger effect = lower value
[10] = locus YCL011C, strain gbp2, stronger effect = lower value
[11] = locus YCL016C, strain dcc1, stronger effect = lower value
[12] = locus YCL069W, strain vba3, stronger effect = lower value
[13] = locus YCR088W, strain abp1, stronger effect = lower value
[14] = locus YDL005C, strain med2, stronger effect = lower value
[15] = locus YDL040C, strain nat1, stronger effect = lower value
[16] = locus YDR001C, strain nth1, stronger effect = lower value
[17] = locus YDR069C, strain doa4, stronger effect = lower value
[18] = locus YDR137W, strain rgp1, stronger effect = lower value
[19] = locus YDR159W, strain sac3, stronger effect = lower value
[20] = locus YDR297W, strain sur2, stronger effect = lower value
[21] = locus YDR334W, strain swr1, stronger effect = lower value
[22] = locus YDR335W, strain msn5, stronger effect = lower value
[23] = locus YDR392W, strain spt3, stronger effect = lower value
[24] = locus YEL003W, strain gim4, stronger effect = lower value
[25] = locus YEL037C, strain rad23, stronger effect = lower value
[26] = locus YEL061C, strain CIN8 (second series), stronger effect = lower value
[27] = locus YER015W, strain faa2, stronger effect = lower value
[28] = locus YER016W, strain bim1, stronger effect = lower value
[29] = locus YER111C, strain swi4, stronger effect = lower value
[30] = locus YER155C, strain BEM2 (second series), stronger effect = lower value
[31] = locus YFR010W, strain ubp6, stronger effect = lower value
[32] = locus YGL167C, strain pmr1, stronger effect = lower value
[33] = locus YGL173C, strain kem1, stronger effect = lower value
[34] = locus YGL227W, strain vid30, stronger effect = lower value
[35] = locus YGL240W, strain doc1, stronger effect = lower value
[36] = locus YGL253W, strain hxk2, stronger effect = lower value
[37] = locus YHR013C, strain ard1, stronger effect = lower value
[38] = locus YHR027C, strain rpn1, stronger effect = lower value
[39] = locus YHR142W, strain chs7, stronger effect = lower value
[40] = locus YJL092W, strain hpr5, stronger effect = lower value
[41] = locus YJL095W, strain BCK1 (second series), stronger effect = lower value
[42] = locus YJL115W, strain asf1, stronger effect = lower value
[43] = locus YJL129C, strain trk1, stronger effect = lower value
[44] = locus YJL154C, strain vps35, stronger effect = lower value
[45] = locus YJL164C, strain tpk1, stronger effect = lower value
[46] = locus YJL166W, strain qcr8, stronger effect = lower value
[47] = locus YKL160W, strain elf1, stronger effect = lower value
[48] = locus YKR026C, strain gcn3, stronger effect = lower value
[49] = locus YKR091W, strain srl3, stronger effect = lower value
[50] = locus YLL001W, strain dnm1, stronger effect = lower value
[51] = locus YLL026W, stronger effect = lower value
[52] = locus YLL041C, strain sdh2, stronger effect = lower value
[53] = locus YLR027C, strain aat2, stronger effect = lower value
[54] = locus YLR221C, strain rsa3, stronger effect = lower value
[55] = locus YLR258W, strain gsy2, stronger effect = lower value
[56] = locus YLR262C, strain YPT6 (second series), stronger effect = lower value
[57] = locus YLR320W, strain mms22, stronger effect = lower value
[58] = locus YLR342W, strain FKS1, stronger effect = lower value
[59] = locus YLR357W, strain rsc2, stronger effect = lower value
[60] = locus YLR370C, strain arc18, stronger effect = lower value
[61] = locus YLR384C, strain iki3, stronger effect = lower value
[62] = locus YML120C, strain ndi1, stronger effect = lower value
[63] = locus YMR058W, strain fet3, stronger effect = lower value
[64] = locus YMR125W, strain sto1, stronger effect = lower value
[65] = locus YMR129W, stronger effect = lower value
[66] = locus YMR205C, strain PFK2, stronger effect = lower value
[67] = locus YMR231W, strain pep5, stronger effect = lower value
[68] = locus YNL071W, strain lat1, stronger effect = lower value
[69] = locus YNL209W, strain ssb2, stronger effect = lower value
[70] = locus YNL248C, strain rpa49, stronger effect = lower value
[71] = locus YNL322C, strain KRE1 (second series), stronger effect = lower value
[72] = locus YNR049C, strain mso1, stronger effect = lower value
[73] = locus YOR001W, strain rrp6, stronger effect = lower value
[74] = locus YOR070C, strain gyp1, stronger effect = lower value
[75] = locus YOR080W, strain dia2, stronger effect = lower value
[76] = locus YOR083W, strain WHI5, stronger effect = lower value
[77] = locus YOR106W, strain vam3, stronger effect = lower value
[78] = locus YOR265W, strain rbl2, stronger effect = lower value
[79] = locus YOR270C, strain vph1, stronger effect = lower value
[80] = locus YOR290C, strain snf2, stronger effect = lower value
[81] = locus YPL051W, strain arl3, stronger effect = lower value
[82] = locus YPL078C, strain atp4, stronger effect = lower value
[83] = locus YPL106C, strain sse1, stronger effect = lower value
[84] = locus YPL240C, strain hsp82, stronger effect = lower value

Compound: CC(=CC1CCC(C)C2C1=C(C)CC2O)C(=O)O (stereo unspecified)
- normalized growth [1]: 1.01
- normalized growth [2]: 1.04
- normalized growth [3]: 1.01
- normalized growth [4]: 1.02
- normalized growth [5]: 1.01
- normalized growth [6]: 1.02
- normalized growth [7]: 1.02
- normalized growth [8]: 1.02
- normalized growth [9]: 1.02
- normalized growth [10]: 1.02
- normalized growth [11]: 1.01
- normalized growth (locus YCL061C, strain MRC1, stronger effect = lower value): 1.02
- normalized growth [12]: 1.01
- normalized growth [13]: 1.01
- normalized growth [14]: 1.03
- normalized growth [15]: 1.01
- normalized growth [16]: 1.01
- normalized growth [17]: 1
- normalized growth [18]: 1.04
- normalized growth [19]: 1.04
- normalized growth (locus YDR195W, strain ref2): 1.02
- normalized growth [20]: 1.02
- normalized growth [21]: 1.02
- normalized growth [22]: 1.02
- normalized growth [23]: 0.944
- normalized growth [24]: 1.02
- normalized growth [25]: 1.01
- normalized growth [26]: 1.02
- normalized growth [27]: 1.03
- normalized growth [28]: 1.02
- normalized growth [29]: 1.01
- normalized growth [30]: 1.03
- normalized growth [31]: 1.03
- normalized growth [32]: 1.01
- normalized growth [33]: 1.03
- normalized growth [34]: 1.01
- normalized growth [35]: 1.02
- normalized growth [36]: 1.03
- normalized growth [37]: 1.03
- normalized growth [38]: 1.04
- normalized growth [39]: 1.02
- normalized growth [40]: 1.02
- normalized growth [41]: 1.02
- normalized growth [42]: 1.02
- normalized growth [43]: 1.04
- normalized growth [44]: 1.01
- normalized growth [45]: 1.01
- normalized growth [46]: 1.02
- normalized growth [47]: 1
- normalized growth [48]: 1.01
- normalized growth [49]: 1.02
- normalized growth [50]: 1.03
- normalized growth [51]: 1.03
- normalized growth [52]: 1.01
- normalized growth [53]: 1.02
- normalized growth [54]: 1.01
- normalized growth [55]: 1.01
- normalized growth [56]: 1.02
- normalized growth [57]: 1.02
- normalized growth [58]: 1.02
- normalized growth [59]: 0.995
- normalized growth [60]: 0.997
- normalized growth [61]: 1.02
- normalized growth [62]: 1.02
- normalized growth [63]: 1.03
- normalized growth [64]: 0.987
- normalized growth [65]: 1.02
- normalized growth [66]: 1.02
- normalized growth [67]: 1.02
- normalized growth [68]: 1.03
- normalized growth [69]: 1.03
- normalized growth [70]: 1.07
- normalized growth [71]: 1.01
- normalized growth [72]: 1.01
- normalized growth [73]: 1.04
- normalized growth [74]: 1
- normalized growth [75]: 1.02
- normalized growth [76]: 1.01
- normalized growth [77]: 1.01
- normalized growth [78]: 1.02
- normalized growth [79]: 1.07
- normalized growth [80]: 0.989
- normalized growth [81]: 1.03
- normalized growth [82]: 1.01
- normalized growth [83]: 1.03
- normalized growth [84]: 1.02

Compound: CC(=CC1CCC(C)C2CCC(C)=C12)C(=O)O (stereo unspecified)
- normalized growth [1]: 0.948
- normalized growth [2]: 0.904 (active)
- normalized growth [3]: 0.93
- normalized growth [4]: 0.931
- normalized growth [5]: 0.958
- normalized growth [6]: 0.929
- normalized growth [7]: 0.876 (active)
- normalized growth [8]: 0.923
- normalized growth [9]: 0.95
- normalized growth [10]: 0.986
- normalized growth [11]: 0.927
- normalized growth [12]: 0.956
- normalized growth [13]: 0.938
- normalized growth [14]: 0.953
- normalized growth [15]: 0.935
- normalized growth [16]: 0.943
- normalized growth [17]: 0.931
- normalized growth [18]: 0.573 (active)
- normalized growth [19]: 0.888
- normalized growth (locus YDR195W, strain ref2): 1.12
- normalized growth [20]: 0.943
- normalized growth [21]: 0.927
- normalized growth [22]: 0.944
- normalized growth [23]: 0.373 (active)
- normalized growth [24]: 0.958
- normalized growth [25]: 0.942
- normalized growth [26]: 0.947
- normalized growth [27]: 0.971
- normalized growth [28]: 0.936
- normalized growth [29]: 0.923
- normalized growth [30]: 0.873
- normalized growth [31]: 0.965
- normalized growth [32]: 0.892 (active)
- normalized growth [33]: 0.891 (active)
- normalized growth [34]: 0.952
- normalized growth [35]: 0.941
- normalized growth [36]: 0.937
- normalized growth [37]: 0.954
- normalized growth [38]: 0.956
- normalized growth [39]: 0.901
- normalized growth [40]: 0.93
- normalized growth [41]: 0.927
- normalized growth [42]: 0.965
- normalized growth [43]: 0.799 (active)
- normalized growth [44]: 0.934
- normalized growth [45]: 0.923
- normalized growth [46]: 0.917
- normalized growth [47]: 0.939
- normalized growth [48]: 0.939
- normalized growth [49]: 0.93 (active)
- normalized growth [50]: 0.966
- normalized growth [51]: 0.946
- normalized growth [52]: 0.955
- normalized growth [53]: 0.953
- normalized growth [54]: 0.943
- normalized growth [55]: 0.941
- normalized growth [56]: 0.591 (active)
- normalized growth [57]: 0.779 (active)
- normalized growth [58]: 0.887 (active)
- normalized growth [59]: 1.01
- normalized growth [60]: 0.906 (active)
- normalized growth [61]: 0.926
- normalized growth [62]: 0.968
- normalized growth [63]: 0.937
- normalized growth [64]: 0.937
- normalized growth [65]: 0.928
- normalized growth [66]: 0.859 (active)
- normalized growth [67]: 0.898 (active)
- normalized growth [68]: 0.875 (active)
- normalized growth [69]: 0.978
- normalized growth [70]: 0.972
- normalized growth [71]: 0.94
- normalized growth [72]: 0.941
- normalized growth [73]: 0.942
- normalized growth [74]: 0.943
- normalized growth [75]: 0.961
- normalized growth [76]: 0.933
- normalized growth [77]: 0.914
- normalized growth [78]: 0.956
- normalized growth [79]: 0.727 (active)
- normalized growth [80]: 0.918
- normalized growth [81]: 0.907 (active)
- normalized growth [82]: 0.946
- normalized growth [83]: 1.04
- normalized growth [84]: 0.925 (active)
